We go through 40 molecules from PubChem BioAssay.

Active and inactive are the calls of the source. How the calls were made is not given here.

In the assay the target is Pantothenate synthetase (Mycobacterium tuberculosis (strain ATCC 25618 / H37Rv)) (UniProt P9WIL5). In words: Recombinant Mtb pantothenate synthetase (PanC) inhibitors, coupled enzyme, confirmatory (AID 375).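 Further: 0% = full reaction with vehicle and 100% = no enzyme background.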 The conditions noted are these: coupled enzyme assay; at 10 µM, active compounds read high.
Pantothenate synthetase (Mycobacterium tuberculosis (strain ATCC 25618 / H37Rv)), sequence (P9WIL5 whole entry, looked up): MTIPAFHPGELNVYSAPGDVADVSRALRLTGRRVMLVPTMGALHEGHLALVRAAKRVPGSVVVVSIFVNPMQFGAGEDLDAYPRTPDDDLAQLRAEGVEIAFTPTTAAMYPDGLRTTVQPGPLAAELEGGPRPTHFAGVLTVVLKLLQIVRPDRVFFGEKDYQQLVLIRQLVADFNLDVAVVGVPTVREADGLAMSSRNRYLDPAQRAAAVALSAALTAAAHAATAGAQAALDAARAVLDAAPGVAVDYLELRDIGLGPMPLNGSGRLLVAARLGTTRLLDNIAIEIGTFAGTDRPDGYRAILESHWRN
What is called inhibition is the drop in the measured response relative to a control, in per cent. On to `Nc1cc(N)cc(-c2nc3ccccc3o2)c1`, for which the inhibition is 4% (inactive).

As for `COc1ccc(CNC(=O)c2cnc3n(c2=O)CCS3)cc1`, the inhibition was 0% (inactive).

For the molecule `CC(=O)[C@@]1(O)CC[C@H]2[C@@H]3C[C@H](C)C4=CC(=O)CC[C@]4(C)[C@H]3CC[C@@]21C`, the inhibition was 1% (inactive).

Turning to `COc1ccc(C2C(C(=O)Nc3cccnc3)=C(C)Nc3nc(-c4cccs4)nn32)cc1OC` (stereo not given), the inhibition is 6% (inactive).

Take `CCOc1cc(C2c3c(n[nH]c3C)C(=O)N2c2ccc(Br)cc2)ccc1O` (stereo not given): the inhibition was 0% (inactive).

As to `O=C(CCn1c(=O)oc2ccccc21)N1CCN(c2ccccc2Cl)CC1`, the inhibition is 0% (inactive).

As to `CC1CCc2nn(CC(=O)NCCN3CCCCC3C)cc2C1` (stereo not given), the inhibition is 0% (inactive).

On to `O=C(COC(=O)CCOc1ccccc1)Nc1ccc(Cl)cn1`, for which the inhibition is 0% (inactive).

As for `CCOC(=O)CN(C)Cc1c[nH]c2ccccc12`, the inhibition was 14% (inactive).

Take `Cc1ccc(Nc2cc(-n3nc(C)cc3C)ncn2)cc1`: the inhibition is 0% (inactive).

As to `C/C(=C\C(=O)O)CC(=O)O`, the inhibition is 0% (inactive).

Regarding `O=S(=O)(Nc1ccc2c(c1)OCO2)c1ccc(Br)s1`, the inhibition is 0% (inactive).

Regarding `COC(=O)c1ccc(NC(=O)C2C3CCC(C3)C2C(=O)O)cc1` (stereo not given), the inhibition was 0% (inactive).

As for `CSc1c(CC(=O)NCCO)n(C)c2ccccc12`, the inhibition was 0% (inactive).

As for `CC1=C(C(=O)Nc2ccccc2C)C2(CCCC2)C(C(N)=O)C(=O)N1` (stereo not given), the inhibition was 0% (inactive).

With `CC1CCN(S(=O)(=O)c2ccc3[nH]c(=O)cc(C(=O)O)c3c2)CC1`, the inhibition was 0% (inactive).

Regarding `COc1cccc(NC(=O)N2CCC(N3CCCCC3)CC2)c1`, the inhibition was 0% (inactive).

As for `COc1ccccc1N1CCN(c2cc(=O)n(Cc3ccc(F)cc3)c(=O)[nH]2)CC1`, the inhibition was 0% (inactive).

In the case of `CC1Cc2ccccc2N1S(=O)(=O)c1cccc(C(=O)OCC(=O)NC2CCS(=O)(=O)C2)c1` (stereo not given), the inhibition is 0% (inactive).

In the case of `O=C(NCc1cccs1)C1CCN(S(=O)(=O)c2cccs2)CC1`, the inhibition is 0% (inactive).

For `Cc1cc(C)n(-c2nc(C)nc3c2cnn3-c2ccccc2)n1`, the inhibition was 0% (inactive).

Take `Cc1ccc(S(=O)(=O)NCCc2ccncc2)cc1`: the inhibition is 2% (inactive).

Regarding `CCC(C)(C(=O)NC1CCCC1)N(Cc1cccs1)C(=O)Cc1cccs1` (stereo not given), the inhibition was 0% (inactive).

For `CCN1CCN(c2ncnc3c2oc2nc(C)c4c(c23)CC(C)(C)OC4)CC1`, the inhibition was 0% (inactive).

In the case of `O=C(NCc1ccccc1)c1ccc(OC2CSC2)cc1`, the inhibition is 1% (inactive).

With `Cc1ccc(S(=O)(=O)CC(=O)N2CCCCCC2)cc1`, the inhibition was 0% (inactive).

As for `O=C(OCC(=O)N1CCCC1)c1ccccc1OCc1ccccc1`, the inhibition is 0% (inactive).

Regarding `CCN1CCN(Cc2ccc(NC(=O)Nc3ccccc3)cc2)CC1`, the inhibition is 1% (inactive).

For the molecule `CCOC(=O)c1sc(N)c(C(=O)OCC)c1COC(=O)C1CC(=O)N(Cc2ccco2)C1` (stereo not given), the inhibition was 6% (inactive).

Regarding `CCOC(=O)c1oc2ccccc2c1NC(=O)COC`, the inhibition was 0% (inactive).

`COc1cccc(N2CCN(c3ncnc4c3[nH]c3ccc(F)cc34)CC2C)c1` (stereo not given): the inhibition was 0% (inactive).

In the case of `N[C@@H](Cc1cc(I)c(Oc2ccc(O)c(I)c2)c(I)c1)C(=O)O`, the inhibition is 0% (inactive).

On to `Cc1cc(C(=O)NCCCN2CCN(C3CCCCC3)CC2)n(-c2ccccc2)n1`, for which the inhibition was 4% (inactive).

With `CN(C1CCCCC1)S(=O)(=O)c1ccc(S(=O)(=O)N2CCN(CCC#N)CC2)cc1`, the inhibition is 6% (inactive).

On to `Cc1cc(C)n(-c2nc3nonc3nc2-n2nc(C)cc2C)n1`, for which the inhibition is 0% (inactive).

For the molecule `CCC(=O)N1CCNC(=O)C1CC(=O)Nc1ccc(C)c(Cl)c1` (stereo not given), the inhibition is 0% (inactive).

`O=C1c2cccnc2C(=O)N1c1cccc(-c2nc3ccccc3o2)c1`: the inhibition was 3% (inactive).

In the case of `O=C(O)c1ccc(NC(=O)c2cccs2)cc1`, the inhibition was 0% (inactive).

Consider `O=C(Nc1nnc(C2CCCCC2)s1)c1cccs1`, for which the inhibition was 8% (inactive).

Regarding `O=C(NCc1ccc2c(c1)OCO2)c1cc2n(n1)C(C(F)(F)F)CC(c1ccc3c(c1)OCO3)N2` (stereo not given), the inhibition is 0% (inactive).
